Bioassay records deposited in PubChem by National Center for Advancing Translational Sciences (NCATS).
The list is not random: actives were taken first. Their share in the collection is about 2.5%.
Cruzain Triton – qHTS Assay for Promiscuous and Specific Inhibitors of Cruzain (with detergent); Cruzipain (Trypanosoma cruzi), P25779; purified cruzain, Z-FR-AMC fluorescence, 0.01% Triton; Potency, µM, actives largely listed as inhibitors; 0.43% of 200,000 active; also: nearly all actives have a fitted effect of over 40% in size
Target sequence (P25779 123-467 limits assumed): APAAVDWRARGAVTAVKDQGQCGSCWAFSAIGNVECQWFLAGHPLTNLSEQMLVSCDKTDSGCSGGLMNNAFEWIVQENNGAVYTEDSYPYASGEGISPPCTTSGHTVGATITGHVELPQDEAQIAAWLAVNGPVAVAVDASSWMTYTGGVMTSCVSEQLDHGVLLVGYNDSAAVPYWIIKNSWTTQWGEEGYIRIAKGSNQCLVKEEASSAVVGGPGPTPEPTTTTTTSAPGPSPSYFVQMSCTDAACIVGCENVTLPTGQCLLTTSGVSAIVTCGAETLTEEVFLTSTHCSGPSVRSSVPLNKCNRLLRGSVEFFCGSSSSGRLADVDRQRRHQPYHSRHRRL
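Purified cruzain (1.5 nM final) was preincubated with compounds for 15 min at room temperature in 100 mM sodium acetate pH 5.5, 5 mM DTT, 0.01% Triton X-100. Reaction started with 2 uM Z-FR-AMC; AMC fluorescence change over 60 s gave activity.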
Cruzain inh noDet – qHTS Assay for Promiscuous and Specific Inhibitors of Cruzain (without detergent). Cruzipain (Trypanosoma cruzi), P25779. purified cruzain, Z-FR-AMC fluorescence, no detergent. Potency, µM, most hits filed as inhibitors. 2.3% of 200,000 active; also: nearly all actives have a fitted effect of over 40% in size
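Detergent-free condition (0.00005% Triton X-100) in acetate buffer pH 5.5 with DTT. 1.5 nM enzyme and compound were pre-mixed 15 min, then 2 uM Z-FR-AMC substrate added; reaction progress from fluorescence change between first and third reads (60 s).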
Hits are given with their value. Calls follow the shape of the dose curve; as a rule, active = well fitted curve in the direction sought with a large enough effect; inconclusive = small, poorly fitted or top-dose-only effect, or another doubt; inactive = no such curve, though single readings can be large; an effect the other way counts as inactive or inconclusive.

`COc1ccc(CCNc2nc(-c3sc(N)nc3C)cs2)cc1OC` gave Cruzain Triton 14.1µM and Cruzain inh noDet 10µM.
COCCCNc1oc(/C=C/c2cc(OC)c(OC)c(OC)c2)nc1C#N was read as Cruzain Triton 25.1µM and Cruzain inh noDet 20µM.
Cc1c(C)n(Cc2ccccc2)c2ccc(C(=O)NCc3ccccc3F)cc12 was read as Cruzain Triton inactive and Cruzain inh noDet inconclusive.
For C[C@@]12Cc3cnc(-c4ccccc4)nc3C[C@@H]1CC[C@@H]1[C@H]3CC[C@@](C)(O)[C@]3(C)CC[C@@H]12 the results were Cruzain Triton inactive and Cruzain inh noDet inactive.
CCN(CC)S(=O)(=O)c1ccc2c(c1)N(CC(=O)NCCCN1CCN(c3ccc(OC)cc3)CC1)C(=O)CO2 was read as Cruzain Triton inactive and Cruzain inh noDet inactive.
O=C(COC(=O)c1n[nH]c2ccccc12)Nc1ccc([N+](=O)[O-])cc1 was read as Cruzain Triton inactive and Cruzain inh noDet 10µM.
`Cc1nnc(NC(=O)CSc2nccn2-c2cccc(Cl)c2)s1` gave Cruzain Triton inactive and Cruzain inh noDet inactive.
COc1ccc(CNCc2c(C(=O)O)c(C)n(Cc3ccccc3C)c2C)cc1OC was read as Cruzain Triton inactive and Cruzain inh noDet inactive.
For O=C(CN1c2ccc(Br)cc2-c2ccccc2S1(=O)=O)N1CCCCC1 the results were Cruzain Triton inactive and Cruzain inh noDet inactive.
For COc1ccc(-c2sc(NC(=O)c3ccc(C)cc3)nc2-c2ccc([N+](=O)[O-])cc2)cc1 the results were Cruzain Triton inactive and Cruzain inh noDet 4µM.
Screening Cc1ccccc1C(=N)c1ccccc1Cc1cccc2ccccc12 returned Cruzain Triton inactive and Cruzain inh noDet inactive.
For COc1ccc(C2c3c(ccc4ccccc34)Oc3ncn4nc(Cc5ccccc5)nc4c32)cc1OC (centres undefined) the results were Cruzain Triton inactive and Cruzain inh noDet inconclusive.
`COC(C)(C)C` gave Cruzain Triton inactive and Cruzain inh noDet inactive.
`Nc1c(C(=O)Nc2ccc(F)c(F)c2)sc2nc(-c3ccncc3)ccc12` gave Cruzain Triton inactive and Cruzain inh noDet inactive.
For COc1cccc(C(=O)/C=C/c2ccc(N3CCCCC3)c([N+](=O)[O-])c2)c1 the results were Cruzain Triton inactive and Cruzain inh noDet inactive.
For Cc1c(NC(=O)c2ccc(Cl)cc2)cc(C(C)C)c(O)c1S(=O)(=O)c1ccccc1 the results were Cruzain Triton inactive and Cruzain inh noDet inconclusive.
COc1ccc(-c2nn(-c3ccccc3)cc2/C=N/NC(=O)c2cccc(S(=O)(=O)Nc3ccccc3Cl)c2)cc1 was read as Cruzain Triton inactive and Cruzain inh noDet 7.9µM.
Screening C=C(C)c1ccccc1 (tested in a mixture with another compound) returned Cruzain Triton inactive and Cruzain inh noDet inactive.
For COC(=O)c1cc(NS(=O)(=O)c2cc(Br)cc3c2N(C(C)=O)CC3)cc(C(=O)OC)c1 the results were Cruzain Triton inactive and Cruzain inh noDet inactive.
Screening CC(C)(C)c1nnc(NC(=O)c2cc(-c3ccccc3)nc3ccccc23)s1 returned Cruzain Triton inactive and Cruzain inh noDet inactive.
COc1cccc(-c2nc(N3CCN(Cc4ccccc4)CC3)c3ccccc3n2)c1O was read as Cruzain Triton inactive and Cruzain inh noDet inactive.
ClC/C=C/CCl was read as Cruzain Triton inactive and Cruzain inh noDet inactive.
For CCc1ccccc1NC(=O)c1cc(-c2ccc(OC)cc2)on1 the results were Cruzain Triton inactive and Cruzain inh noDet inactive.
For CCOc1ccc(S(=O)(=O)N2CCCCC2)c2ccccc12 the results were Cruzain Triton inactive and Cruzain inh noDet inactive.
COc1ccc(CC(=O)N2CCc3c([nH]c4ccccc34)C2c2ccc(SC)cc2)cc1 (centres undefined) was read as Cruzain Triton inactive and Cruzain inh noDet 25.1µM.
For O=C(N/N=C/c1ccc2ccccc2c1)c1ccc(COc2ccc3c(c2)CCC3)o1 the results were Cruzain Triton inactive and Cruzain inh noDet 20µM.
CCOC(=O)c1c(-c2ccccc2)oc2ccc(OCc3ccccc3Br)cc12 was read as Cruzain Triton inactive and Cruzain inh noDet inactive.
N#Cc1ccc(-c2cccs2)nc1SCC(=O)Nc1cccc(C(F)(F)F)c1 was read as Cruzain Triton inactive and Cruzain inh noDet 20µM.
Screening CCc1ccc2occ(CC(=O)Nc3c(C(=O)Nc4ccc(OC)cc4)oc4ccccc34)c2c1 returned Cruzain Triton inactive and Cruzain inh noDet inactive.
Screening Cc1ccc(C(=O)COC(=O)C(Cc2c[nH]c3ccccc23)NC(=O)c2ccc(C(C)(C)C)cc2)cc1 (centres undefined) returned Cruzain Triton inactive and Cruzain inh noDet 10µM.
Screening O=C1C2C(c3ccccc3)(C(=O)N1c1ccc(Cl)cc1)C2(c1ccccc1)c1ccccc1 (centres undefined) returned Cruzain Triton inactive and Cruzain inh noDet 25µM.
For COc1ccc(Cc2nc3ccccc3n2Cc2ccccc2F)cc1 the results were Cruzain Triton inactive and Cruzain inh noDet inactive.
For Cc1ccccc1NC(=O)c1ccc(Nc2c([N+](=O)[O-])cc([N+](=O)[O-])c3ccccc23)cc1 the results were Cruzain Triton inactive and Cruzain inh noDet 32µM.
`CSc1ccc(CCNC(=O)c2ccc3c(c2)c(C)c(C)n3Cc2ccc(F)cc2)cc1` gave Cruzain Triton inactive and Cruzain inh noDet 15.8µM.
Screening COc1cc(CN(C(=O)c2cccc(C)c2)c2ccccn2)cc(OC)c1OC returned Cruzain Triton inactive and Cruzain inh noDet inactive.
For Cc1cc(-c2csc(NC(=O)c3cc4ccccc4o3)n2)c(C)n1C the results were Cruzain Triton inactive and Cruzain inh noDet 16µM.
Screening CC(C)CCn1c(=O)c2sccc2n2c(CCCC(=O)Nc3ccc(F)c(Cl)c3)nnc12 returned Cruzain Triton inactive and Cruzain inh noDet inactive.
Screening COc1ccc(-n2nc(C(=O)Nc3cc(C)ccn3)c3c4ccccc4n(C)c3c2=O)cc1 returned Cruzain Triton inactive and Cruzain inh noDet inactive.
`CCOC(=O)c1cccc(NC(=O)c2cc(S(=O)(=O)N3CCCCCC3)cn2C)c1` gave Cruzain Triton inactive and Cruzain inh noDet inactive.
`O=C(NCc1cccc(F)c1)c1ccc(-n2cnc3cccnc32)cc1` gave Cruzain Triton inactive and Cruzain inh noDet inactive.
CCOc1ccc(Br)cc1S(=O)(=O)Nc1ccc(C(=O)OCC(=O)N(C)c2ccccc2)cc1 was read as Cruzain Triton inactive and Cruzain inh noDet inactive.
Screening COc1ccc(-c2noc(-c3ccccc3OCC(=O)Nc3ccc(C(C)=O)cc3)n2)cc1 returned Cruzain Triton inactive and Cruzain inh noDet inactive.
CCn1c2c(c(=O)n3ncc(C(=O)Nc4ccc(OC(F)(F)F)cc4)c13)CN(Cc1ccc(OC)cc1)CC2 was read as Cruzain Triton inactive and Cruzain inh noDet inconclusive.
`O=C(COC(=O)/C=C/c1nc2ccccc2s1)Nc1cccc(Cl)c1Cl` gave Cruzain Triton inactive and Cruzain inh noDet 10µM.
CCN1C(=O)C(Cc2nc3ccccc3c(=O)n2-c2cccc(C)c2)c2ccccc21 (centres undefined) was read as Cruzain Triton inactive and Cruzain inh noDet inactive.
Screening CCOc1ccc(S(=O)(=O)Nc2ccc3c(c2)c2c(n3S(=O)(=O)c3ccc(OCC)cc3)CCCC2=O)cc1 returned Cruzain Triton inactive and Cruzain inh noDet 7.94µM.
Screening O=[N+]([O-])c1cccc(S(=O)(=O)c2ccc(N3CCCCC3)c([N+](=O)[O-])c2)c1 returned Cruzain Triton inactive and Cruzain inh noDet inconclusive.
For O=C(N/N=C/c1cccc([N+](=O)[O-])c1)c1ccc(COc2ccccc2-c2ccccc2)cc1 the results were Cruzain Triton inactive and Cruzain inh noDet 20µM.
For CC(C)(C)c1ccc(-c2csc(NC(=O)CN3C(=O)NC4(CCCCC4)C3=O)n2)cc1 the results were Cruzain Triton inactive and Cruzain inh noDet 7.9µM.
